Measured values taken from publication PMC7862700, “An all-to-all approach to the identification of sequence-specific readers for epigenetic DNA modifications on cytosine”.

What was measured:
Experiment in all cases: DAPPL (digital affinity profiling via proximity ligation, sequencing); 10 mM Tris-HCl pH 7.5, 50 mM NaCl, 1 mM DTT, 4% glycerol, room temperature, 30 min; GST-TFs on glutathione beads, 16-mer random dsDNA library, 0.1% formaldehyde crosslink after washing; high values mean tight binding
[1] = biological target: T1, FEV (Homo sapiens, UniProt Q99581 1-238); conditions: protein: recombinant; tags: N-terminal GST; dsDNA, one strand shown
T1 sequence: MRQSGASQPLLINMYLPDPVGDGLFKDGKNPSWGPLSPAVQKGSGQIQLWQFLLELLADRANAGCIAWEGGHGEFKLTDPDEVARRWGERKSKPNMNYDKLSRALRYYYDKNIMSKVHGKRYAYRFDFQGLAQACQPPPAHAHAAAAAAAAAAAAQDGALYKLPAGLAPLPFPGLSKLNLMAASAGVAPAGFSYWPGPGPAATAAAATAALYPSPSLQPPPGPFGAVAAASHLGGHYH
Summary of the method: (§1)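 In yeast, human transcription factors were expressed with a GST fusion, then pulled down on glutathione beads and given DNA barcodes. Pooled with a tag-only sample, they were exposed to 200 nmole of a 16-mer random double-stranded DNA library (Tris/NaCl/DTT/glycerol buffer, room temperature, 30 min), washed, crosslinked with 0.1% formaldehyde, proximity-ligated using BsaI/T4 ligase for 1 h at 37 °C, PCR-amplified and read on an Illumina NextSeq500. Each hexamer's frequency of reads for a factor, divided by the matching frequency for the tag-only sample, gives the binding signal.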

[2] = biological target: ETV5 (Homo sapiens, UniProt P41161 1-510); conditions: protein: recombinant; tags: N-terminal GST; dsDNA, one strand shown
Sequence of ETV5 (P41161 whole entry): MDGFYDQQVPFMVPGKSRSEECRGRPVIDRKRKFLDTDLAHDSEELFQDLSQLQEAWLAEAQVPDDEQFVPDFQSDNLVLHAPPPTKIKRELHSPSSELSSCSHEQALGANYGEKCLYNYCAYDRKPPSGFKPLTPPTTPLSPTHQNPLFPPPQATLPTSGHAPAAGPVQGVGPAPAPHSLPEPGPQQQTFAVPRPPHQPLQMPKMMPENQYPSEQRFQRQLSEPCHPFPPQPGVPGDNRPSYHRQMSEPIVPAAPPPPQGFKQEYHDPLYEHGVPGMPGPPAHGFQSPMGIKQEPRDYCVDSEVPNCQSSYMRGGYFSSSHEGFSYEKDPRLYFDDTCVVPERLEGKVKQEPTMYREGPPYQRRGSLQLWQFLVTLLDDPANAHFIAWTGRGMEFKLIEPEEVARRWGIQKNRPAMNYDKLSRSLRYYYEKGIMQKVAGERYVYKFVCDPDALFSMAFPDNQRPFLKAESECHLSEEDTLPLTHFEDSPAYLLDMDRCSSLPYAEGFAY
Summary of the method: as §1

[3] = biological target: HSF1 (Homo sapiens, UniProt Q00613 1-529); conditions: protein: recombinant; tags: N-terminal GST; chain copies: 3; dsDNA, one strand shown
Sequence of HSF1 (Q00613 whole entry): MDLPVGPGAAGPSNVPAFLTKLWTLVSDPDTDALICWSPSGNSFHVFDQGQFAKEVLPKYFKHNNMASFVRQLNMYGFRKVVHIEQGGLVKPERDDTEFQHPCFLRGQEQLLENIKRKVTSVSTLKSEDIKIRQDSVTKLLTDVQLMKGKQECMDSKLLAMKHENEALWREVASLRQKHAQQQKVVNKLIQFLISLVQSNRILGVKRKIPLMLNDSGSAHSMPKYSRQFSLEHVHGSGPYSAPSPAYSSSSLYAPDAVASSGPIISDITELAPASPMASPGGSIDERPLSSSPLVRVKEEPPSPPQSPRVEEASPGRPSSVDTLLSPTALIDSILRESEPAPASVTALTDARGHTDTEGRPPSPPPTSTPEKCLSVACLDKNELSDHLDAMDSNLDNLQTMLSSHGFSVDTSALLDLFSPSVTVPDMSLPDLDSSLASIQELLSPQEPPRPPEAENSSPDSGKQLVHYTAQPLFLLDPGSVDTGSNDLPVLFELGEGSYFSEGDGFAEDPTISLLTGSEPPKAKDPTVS
Summary of the method: as §1

[4] = biological target: T2, SPIC (Homo sapiens, UniProt Q8N5J4 1-248); conditions: protein: recombinant; tags: N-terminal GST; dsDNA, one strand shown
T2 sequence: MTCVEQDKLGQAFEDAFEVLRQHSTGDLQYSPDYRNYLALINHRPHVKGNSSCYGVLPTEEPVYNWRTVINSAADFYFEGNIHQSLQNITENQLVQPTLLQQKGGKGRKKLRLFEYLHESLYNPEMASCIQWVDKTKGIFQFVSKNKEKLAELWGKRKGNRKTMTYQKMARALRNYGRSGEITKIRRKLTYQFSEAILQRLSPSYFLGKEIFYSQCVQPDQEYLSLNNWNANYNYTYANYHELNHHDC
Summary of the method: as §1

[5] = biological target: ELF4 (Homo sapiens, UniProt Q99607 1-663); conditions: protein: recombinant; tags: N-terminal GST; dsDNA, one strand shown
Sequence of ELF4 (Q99607 whole entry): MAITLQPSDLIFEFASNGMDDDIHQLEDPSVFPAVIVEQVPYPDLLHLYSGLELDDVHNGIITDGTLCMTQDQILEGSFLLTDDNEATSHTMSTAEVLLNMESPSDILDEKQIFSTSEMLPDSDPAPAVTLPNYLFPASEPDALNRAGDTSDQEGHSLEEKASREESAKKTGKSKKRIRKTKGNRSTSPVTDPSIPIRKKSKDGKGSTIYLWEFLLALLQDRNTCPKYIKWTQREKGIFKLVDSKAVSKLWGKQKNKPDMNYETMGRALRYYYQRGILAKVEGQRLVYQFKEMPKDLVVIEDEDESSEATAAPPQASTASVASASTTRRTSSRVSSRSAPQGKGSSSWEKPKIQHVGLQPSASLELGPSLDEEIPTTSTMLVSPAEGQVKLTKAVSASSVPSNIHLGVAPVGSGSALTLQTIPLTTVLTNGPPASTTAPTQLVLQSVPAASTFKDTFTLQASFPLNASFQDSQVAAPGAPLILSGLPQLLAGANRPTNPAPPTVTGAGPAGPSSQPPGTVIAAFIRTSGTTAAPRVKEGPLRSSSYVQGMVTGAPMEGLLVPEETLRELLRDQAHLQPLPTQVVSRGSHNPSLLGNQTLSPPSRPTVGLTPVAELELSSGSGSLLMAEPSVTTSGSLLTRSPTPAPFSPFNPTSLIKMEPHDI
Summary of the method: as §1

[6] = biological target: T3, ELK4 (Homo sapiens, UniProt P28324-2 1-405); conditions: protein: recombinant; tags: N-terminal GST; dsDNA, one strand shown
T3 sequence: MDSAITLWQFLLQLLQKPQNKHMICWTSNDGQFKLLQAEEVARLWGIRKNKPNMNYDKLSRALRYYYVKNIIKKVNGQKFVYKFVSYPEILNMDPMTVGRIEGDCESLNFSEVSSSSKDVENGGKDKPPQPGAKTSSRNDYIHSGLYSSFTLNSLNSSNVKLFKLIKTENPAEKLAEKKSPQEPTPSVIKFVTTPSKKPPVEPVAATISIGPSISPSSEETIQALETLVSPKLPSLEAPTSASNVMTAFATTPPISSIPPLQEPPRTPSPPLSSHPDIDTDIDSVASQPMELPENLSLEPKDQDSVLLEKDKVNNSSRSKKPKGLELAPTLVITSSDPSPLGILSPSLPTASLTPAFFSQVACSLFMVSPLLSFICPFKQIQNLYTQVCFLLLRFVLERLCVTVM
Summary of the method: as §1

[7] = biological target: T4, ETV2 (Homo sapiens, UniProt O00321 1-342); conditions: protein: recombinant; tags: N-terminal GST; dsDNA, one strand shown
T4 sequence: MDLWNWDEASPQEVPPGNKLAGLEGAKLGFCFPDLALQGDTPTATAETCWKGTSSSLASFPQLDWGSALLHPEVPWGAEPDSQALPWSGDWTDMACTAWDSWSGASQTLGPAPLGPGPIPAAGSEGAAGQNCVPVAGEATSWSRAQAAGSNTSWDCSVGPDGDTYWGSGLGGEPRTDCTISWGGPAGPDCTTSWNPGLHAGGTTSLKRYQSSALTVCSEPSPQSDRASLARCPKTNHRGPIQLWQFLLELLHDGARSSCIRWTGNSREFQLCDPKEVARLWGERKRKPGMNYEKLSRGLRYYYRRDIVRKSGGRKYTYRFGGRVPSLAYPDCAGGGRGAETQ
Summary of the method: as §1

[8] = biological target: CRX (Homo sapiens, UniProt O43186 1-299); conditions: protein: recombinant; tags: N-terminal GST; dsDNA, one strand shown
Sequence of CRX (O43186 whole entry): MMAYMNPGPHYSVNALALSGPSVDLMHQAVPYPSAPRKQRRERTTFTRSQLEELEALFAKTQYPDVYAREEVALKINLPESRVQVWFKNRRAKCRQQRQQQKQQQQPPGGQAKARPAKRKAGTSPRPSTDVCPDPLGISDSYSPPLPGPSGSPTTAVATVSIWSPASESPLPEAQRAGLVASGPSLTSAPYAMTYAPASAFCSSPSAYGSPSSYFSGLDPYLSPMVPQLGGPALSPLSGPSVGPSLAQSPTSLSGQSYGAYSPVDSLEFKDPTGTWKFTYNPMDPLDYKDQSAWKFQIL
Summary of the method: as §1

[9] = biological target: ETV1 (Homo sapiens, UniProt P50549 1-477); conditions: protein: recombinant; tags: N-terminal GST; dsDNA, one strand shown
Sequence of ETV1 (P50549 whole entry): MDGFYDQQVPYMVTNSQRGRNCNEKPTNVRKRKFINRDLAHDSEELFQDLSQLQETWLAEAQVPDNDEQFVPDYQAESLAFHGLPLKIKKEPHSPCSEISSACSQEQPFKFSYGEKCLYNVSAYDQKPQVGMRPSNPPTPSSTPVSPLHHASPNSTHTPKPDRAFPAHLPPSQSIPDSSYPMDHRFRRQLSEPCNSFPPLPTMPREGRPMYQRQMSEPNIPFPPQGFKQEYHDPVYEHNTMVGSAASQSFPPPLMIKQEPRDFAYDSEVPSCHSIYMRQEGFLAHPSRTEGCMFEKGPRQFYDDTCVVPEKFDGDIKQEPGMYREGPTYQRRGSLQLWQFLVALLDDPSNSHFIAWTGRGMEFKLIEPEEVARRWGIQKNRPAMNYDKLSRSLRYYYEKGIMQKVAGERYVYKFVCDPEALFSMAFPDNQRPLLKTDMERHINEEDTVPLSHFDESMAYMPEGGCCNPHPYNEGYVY
Summary of the method: as §1

Sequence	binding signal [1]	binding signal [2]	binding signal [3]	binding signal [4]	binding signal [5]	binding signal [6]	binding signal [7]	binding signal [8]	binding signal [9]
GGCTAG	1.08 fold enrichment (6-mer frequency, TF over GST control)	1.06 fold enrichment (6-mer frequency, TF over GST control)	1.18 fold enrichment (6-mer frequency, TF over GST control)	1.2 fold enrichment (6-mer frequency, TF over GST control)	1.1 fold enrichment (6-mer frequency, TF over GST control)	1.22 fold enrichment (6-mer frequency, TF over GST control)	1.15 fold enrichment (6-mer frequency, TF over GST control)	1.05 fold enrichment (6-mer frequency, TF over GST control)	1.03 fold enrichment (6-mer frequency, TF over GST control)
TTTCGC	1.16 fold enrichment (6-mer frequency, TF over GST control)	1.08 fold enrichment (6-mer frequency, TF over GST control)	1.32 fold enrichment (6-mer frequency, TF over GST control)	1.2 fold enrichment (6-mer frequency, TF over GST control)	1.08 fold enrichment (6-mer frequency, TF over GST control)	1.24 fold enrichment (6-mer frequency, TF over GST control)	1.39 fold enrichment (6-mer frequency, TF over GST control)	1.19 fold enrichment (6-mer frequency, TF over GST control)	1.09 fold enrichment (6-mer frequency, TF over GST control)
TCCACC	1.3 fold enrichment (6-mer frequency, TF over GST control)	1.16 fold enrichment (6-mer frequency, TF over GST control)	1.13 fold enrichment (6-mer frequency, TF over GST control)	1.03 fold enrichment (6-mer frequency, TF over GST control)	1.19 fold enrichment (6-mer frequency, TF over GST control)	1.19 fold enrichment (6-mer frequency, TF over GST control)	1.27 fold enrichment (6-mer frequency, TF over GST control)	1.04 fold enrichment (6-mer frequency, TF over GST control)	1.13 fold enrichment (6-mer frequency, TF over GST control)
TTTTAG	1.14 fold enrichment (6-mer frequency, TF over GST control)	1.09 fold enrichment (6-mer frequency, TF over GST control)	1.19 fold enrichment (6-mer frequency, TF over GST control)	1.13 fold enrichment (6-mer frequency, TF over GST control)	1.24 fold enrichment (6-mer frequency, TF over GST control)	1.1 fold enrichment (6-mer frequency, TF over GST control)	1.13 fold enrichment (6-mer frequency, TF over GST control)	1.48 fold enrichment (6-mer frequency, TF over GST control)	1.19 fold enrichment (6-mer frequency, TF over GST control)
TGTAGC	1.17 fold enrichment (6-mer frequency, TF over GST control)	1.24 fold enrichment (6-mer frequency, TF over GST control)	1.02 fold enrichment (6-mer frequency, TF over GST control)	1.11 fold enrichment (6-mer frequency, TF over GST control)	1.26 fold enrichment (6-mer frequency, TF over GST control)	1.31 fold enrichment (6-mer frequency, TF over GST control)	1.24 fold enrichment (6-mer frequency, TF over GST control)	–	1.22 fold enrichment (6-mer frequency, TF over GST control)
TTTGGC	1.27 fold enrichment (6-mer frequency, TF over GST control)	1.32 fold enrichment (6-mer frequency, TF over GST control)	1.23 fold enrichment (6-mer frequency, TF over GST control)	1.45 fold enrichment (6-mer frequency, TF over GST control)	1.26 fold enrichment (6-mer frequency, TF over GST control)	1.23 fold enrichment (6-mer frequency, TF over GST control)	1.31 fold enrichment (6-mer frequency, TF over GST control)	1.49 fold enrichment (6-mer frequency, TF over GST control)	1.22 fold enrichment (6-mer frequency, TF over GST control)
TATCTG	1.15 fold enrichment (6-mer frequency, TF over GST control)	1.15 fold enrichment (6-mer frequency, TF over GST control)	1.36 fold enrichment (6-mer frequency, TF over GST control)	1.17 fold enrichment (6-mer frequency, TF over GST control)	1.14 fold enrichment (6-mer frequency, TF over GST control)	1.25 fold enrichment (6-mer frequency, TF over GST control)	1.33 fold enrichment (6-mer frequency, TF over GST control)	1.46 fold enrichment (6-mer frequency, TF over GST control)	1.2 fold enrichment (6-mer frequency, TF over GST control)
TAAGCC	1.15 fold enrichment (6-mer frequency, TF over GST control)	1.12 fold enrichment (6-mer frequency, TF over GST control)	2.07 fold enrichment (6-mer frequency, TF over GST control)	1.15 fold enrichment (6-mer frequency, TF over GST control)	1.19 fold enrichment (6-mer frequency, TF over GST control)	1.15 fold enrichment (6-mer frequency, TF over GST control)	1.09 fold enrichment (6-mer frequency, TF over GST control)	3.55 fold enrichment (6-mer frequency, TF over GST control)	1.14 fold enrichment (6-mer frequency, TF over GST control)
GATGAA	1.13 fold enrichment (6-mer frequency, TF over GST control)	1.13 fold enrichment (6-mer frequency, TF over GST control)	1.21 fold enrichment (6-mer frequency, TF over GST control)	1.11 fold enrichment (6-mer frequency, TF over GST control)	1.2 fold enrichment (6-mer frequency, TF over GST control)	1.21 fold enrichment (6-mer frequency, TF over GST control)	1.13 fold enrichment (6-mer frequency, TF over GST control)	1.22 fold enrichment (6-mer frequency, TF over GST control)	1.27 fold enrichment (6-mer frequency, TF over GST control)
CACTCG	1.22 fold enrichment (6-mer frequency, TF over GST control)	1.13 fold enrichment (6-mer frequency, TF over GST control)	1.16 fold enrichment (6-mer frequency, TF over GST control)	1.08 fold enrichment (6-mer frequency, TF over GST control)	1.2 fold enrichment (6-mer frequency, TF over GST control)	1.24 fold enrichment (6-mer frequency, TF over GST control)	1.2 fold enrichment (6-mer frequency, TF over GST control)	–	1.09 fold enrichment (6-mer frequency, TF over GST control)
TTCACA	1.17 fold enrichment (6-mer frequency, TF over GST control)	1.16 fold enrichment (6-mer frequency, TF over GST control)	1.04 fold enrichment (6-mer frequency, TF over GST control)	1.08 fold enrichment (6-mer frequency, TF over GST control)	1.17 fold enrichment (6-mer frequency, TF over GST control)	1.28 fold enrichment (6-mer frequency, TF over GST control)	1.28 fold enrichment (6-mer frequency, TF over GST control)	–	1.25 fold enrichment (6-mer frequency, TF over GST control)
TGATTT	1.26 fold enrichment (6-mer frequency, TF over GST control)	1.27 fold enrichment (6-mer frequency, TF over GST control)	1.27 fold enrichment (6-mer frequency, TF over GST control)	1.39 fold enrichment (6-mer frequency, TF over GST control)	1.23 fold enrichment (6-mer frequency, TF over GST control)	1.2 fold enrichment (6-mer frequency, TF over GST control)	1.29 fold enrichment (6-mer frequency, TF over GST control)	1.35 fold enrichment (6-mer frequency, TF over GST control)	1.31 fold enrichment (6-mer frequency, TF over GST control)
TTAGAA	1.02 fold enrichment (6-mer frequency, TF over GST control)	1.01 fold enrichment (6-mer frequency, TF over GST control)	1.93 fold enrichment (6-mer frequency, TF over GST control)	1.25 fold enrichment (6-mer frequency, TF over GST control)	1.04 fold enrichment (6-mer frequency, TF over GST control)	1.1 fold enrichment (6-mer frequency, TF over GST control)	1.13 fold enrichment (6-mer frequency, TF over GST control)	2.08 fold enrichment (6-mer frequency, TF over GST control)	1.11 fold enrichment (6-mer frequency, TF over GST control)
GCCTAT	1.16 fold enrichment (6-mer frequency, TF over GST control)	1.3 fold enrichment (6-mer frequency, TF over GST control)	1.07 fold enrichment (6-mer frequency, TF over GST control)	1.12 fold enrichment (6-mer frequency, TF over GST control)	1.18 fold enrichment (6-mer frequency, TF over GST control)	1.31 fold enrichment (6-mer frequency, TF over GST control)	1.2 fold enrichment (6-mer frequency, TF over GST control)	1.3 fold enrichment (6-mer frequency, TF over GST control)	1.09 fold enrichment (6-mer frequency, TF over GST control)
